Several values for one entry are separate records, joined by “and”; a condition that tells them apart may be missing. Identical values can stand only once. Among all 650,000 compounds or so, about 5,900 (0.91%) were called active. Many of the other results were omitted from the sample, so actives are more common in it than they were. A number with no mark means an inactive call. Rule as the data show it: active = inhibition above about 50%; inactive = the rest.
target: Microphthalmia-associated transcription factor (Homo sapiens) (UniProt O75030); assay: MITF inhibitors, primary screen, biochemical, AlphaScreen, human (AID 1259374); conditions: AlphaScreen MITF homodimerization, bead proximity signal; at 2.6 µM; active compounds read high;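 also: 0% = vehicle wells with protein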
Sequence (O75030 whole entry, looked up): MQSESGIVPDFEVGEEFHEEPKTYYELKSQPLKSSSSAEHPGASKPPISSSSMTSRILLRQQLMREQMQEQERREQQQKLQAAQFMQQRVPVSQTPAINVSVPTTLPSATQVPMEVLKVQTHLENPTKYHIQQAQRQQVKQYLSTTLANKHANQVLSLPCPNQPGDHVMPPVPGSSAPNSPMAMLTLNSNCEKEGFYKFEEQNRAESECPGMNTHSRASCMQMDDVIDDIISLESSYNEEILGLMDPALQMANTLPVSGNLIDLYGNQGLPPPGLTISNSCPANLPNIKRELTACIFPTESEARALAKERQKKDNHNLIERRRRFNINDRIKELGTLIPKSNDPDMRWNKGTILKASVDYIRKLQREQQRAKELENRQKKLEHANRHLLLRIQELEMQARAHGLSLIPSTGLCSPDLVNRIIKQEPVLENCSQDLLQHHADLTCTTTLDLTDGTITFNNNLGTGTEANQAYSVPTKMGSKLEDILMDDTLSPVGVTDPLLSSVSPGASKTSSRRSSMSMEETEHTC

Row | SMILES | inhibition
1 | CCOc1ccc(CN2CCN(Cc3ccc(OCC)cc3)C(CCO)C2)cc1 (stereo not given) | 8.91%
2 | COc1ccc(NC(=O)Cn2nnc(C(=O)Nc3cc(Cl)ccc3OC)c2N)cc1 | -3.11%
3 | Cn1c(-c2ccccc2)cnc1NCc1cccc(F)c1 | 38%
4 | CC(CC(=O)N(CC(N)=O)C(C)C)c1ccccc1 (stereo not given) | -5.95%
5 | O=C1c2ccccc2C(=O)N1CCSc1nc2sc3c(c2c(=O)n1-c1ccccc1)CCCC3 | -1.49%
6 | Cc1cc(NC(=O)CSc2ccc(-c3ccccn3)nn2)no1 | 78.7% (active)
7 | NC(=O)c1ccccc1NC(=O)CCl | 0.34%
8 | O=CN1CCN(S(=O)(=O)c2ccccc2[N+](=O)[O-])CC1 | -7.16%
9 | Fc1cccc(Cl)c1CSc1nnc2ncccn12 | -8.92%
10 | CCC(C)c1ccccc1NC(=O)C(C)Cl (stereo not given) | -5.29%
11 | COc1ccc(C2=NNc3cccc4c(OC)ccc2c34)cc1OC | 51.8% (active)
12 | CC(=O)c1cccc(-c2nc(C)cc(NCc3nc4ccccc4[nH]3)n2)c1 | -6.7%
13 | COc1ccc(C(=O)N/N=C/c2ccc(O)c3ncccc23)cc1 | 100% (active)
14 | COc1ccc(C(=O)Oc2ccc3c(C(F)(F)F)cc(=O)oc3c2C)cc1OC | 6.47%
15 | O=C(CCCN1C(=O)/C(=C\c2ccco2)SC1=S)Nc1ccccc1C(=O)O | 9.5%
16 | Fc1ccc(CN2CCN(C3CCCC3)CC2)cc1 | 57.1% (active)
17 | Cc1cccc(NC(=O)CC[C@H]2CN(Cc3ccccc3)CC[C@H]2N(C)C)c1 | -2.16%
18 | CC(=O)NC(CC(C)C)C(=O)NC(C(=O)OCc1ccccc1)C(C)C (stereo not given) | 11.1%
19 | COc1ccc(CN2CCCCC2)c(OC)c1 | -6.28%
20 | CCc1ccc(N=c2oc3c(C)ncc(CO)c3cc2C(N)=S)cc1 | 3.64%
21 | Cc1ccc(NC(=O)CN2CCN(c3ccccn3)CC2)cc1F | 8.15%
22 | Cc1ccc(/C=C2\SC(=S)N(c3cccc(O)c3)C2=O)o1 | 13.4%
23 | NCC1CCN(Cc2ccccc2Cl)CC1 | 21.9%
24 | C/C(=N\Nc1nc(C(C)(C)C)cs1)c1ccccc1O | 6.2%

Row | SMILES | inhibition
25 | CCN(CCCNC(=O)Cn1c(=O)[nH]c2ccccc2c1=O)c1cccc(C)c1 | -6.52%
26 | c1ccc(CCCCNc2nccc(Nc3ccncn3)n2)cc1 | 61.3% (active)
27 | Cc1ccc(S(=O)(=O)NC(=NC(CC(=O)O)C(=O)O)c2ccccc2)cc1 (stereo not given) | -0.64%
28 | COc1ccc(CN2CCN(C3CCC(C)CC3)CC2)c(OC)c1OC (stereo not given) | 63.1% (active)
29 | COC(=O)c1ccc(C2Nc3c(C(=O)OC)cccc3C3C=CCC32)cc1 (stereo not given) | 4.19%
30 | CCOC(=O)C1CCN(C(=O)c2ccc(N3CC4CC(C3)c3cccc(=O)n3C4)c(NC(=O)c3cccnc3)c2)CC1 (stereo not given) | -0.93%
31 | O=C(Cc1cccc2ccccc12)Nc1nnc(-c2ccco2)o1 | 6.58%
32 | COc1cc(CN2CCN(C(=O)c3cc(OC)c(OC)c(OC)c3)CC2)cc(OC)c1O | -11%
33 | CCC1CN(Cc2ccccn2)Cc2ccc(Cl)cc2O1 (stereo not given) | -11.7%
34 | COc1ccc(C(=O)Nc2ccc3scnc3c2)cc1 | -2.75%
35 | CCCCOc1ccccc1OCCCN1CCN(C)CC1 | -4.11%
36 | Cc1ccccc1CN1CCC(N2CCCCC2)CC1 | 32.6%
37 | CNC(=O)NC(=O)CSc1ncnc2sc(-c3ccccc3)cc12 | 9.51%
38 | O=C(NNC(=O)c1cc([N+](=O)[O-])ccc1Cl)c1cccc(Cl)c1 | -0.55%
39 | CC(C)NC(=O)Cn1nc(SCc2ccccn2)nc1N | 2.01%
40 | C[C@@H](OCc1ccccc1)[C@@H]1NC(=O)[C@H]2CN(C(=O)Nc3cccc(F)c3)CCN2C1=O | 75.3% (active)
41 | c1ccc(-c2ccccc2OCCNCCN2CCOCC2)cc1 | 58.3% (active)
42 | CC(C)c1ccc(C2/C(=C(/O)c3ccccc3)C(=O)C(=O)N2CCN(C)C)cc1 (stereo not given) | 57.4% (active)
43 | O=C(N/N=C/c1ccc([N+](=O)[O-])cc1)c1cccc(I)c1 | 10.1%
44 | CC(NCCCN1CCOCC1)C(=O)Nc1ccccc1 (stereo not given) | 77.6% (active)
45 | O=C1NC(=O)N(c2ccccc2F)C(=O)/C1=C\c1ccco1 | 40%
46 | CCOC(=O)N1CCN(c2cc(NCCO)c3c4c(onc24)-c2ccccc2C3=O)CC1 | 15.8%
47 | O=C(c1ccccc1)c1cccc(NC(=O)C2CCCCC2)c1 | -1.02%
48 | N#Cc1ccc(NC(=O)c2ccccc2C(=O)O)cc1 | 4.7%

Row | SMILES | inhibition
49 | COc1ccc(Nc2cc(N3CCN(c4ncccn4)CC3)c3noc4c3c2C(=O)c2ccccc2-4)cc1 | 0.37%
50 | C=CCN1C(=O)/C(=C\c2cc(OC)ccc2OC)C(=O)NC1=S | 18.8%
51 | CCOc1cc(/C=C2\NC(=S)NC2=O)cc(Br)c1OC | 19.5%
52 | COC(=O)c1sc2ccccc2c1NC(=O)c1ccc2c(c1)OCCO2 | 4.39%
53 | O=C(OCCN1CCOCC1)C1(c2ccccc2)CCCCC1 | 3.29% and -3.71%
54 | OCCC1CN(Cc2cccc(F)c2)CCN1C1CCCC1 (stereo not given) | 14.7%
55 | COc1ccc(CN2CCN(C(=O)c3ccc(F)cc3)CC2)cc1OC | 6.68%
56 | CCc1ccccc1NC(=O)c1ccc(F)c(S(=O)(=O)NCc2ccc3c(c2)OCO3)c1 | 10.2%
57 | CN1C(=O)CSC1=Nc1ccc(Cl)c(Cl)c1 | -5.98%
58 | C/C(=N\Nc1ccc(Cl)c(C(=O)O)c1)c1ccc([N+](=O)[O-])cc1 | 0.79%
59 | CCCCOC(=O)c1ccc(NC(=O)C2C3C=CC(O3)C2C(=O)O)cc1 (stereo not given) | -9.29%
60 | O=C(Nc1cccs1)N1CCC(Cn2c(COc3ccccc3)nc3ccccc32)CC1 | 12.3%
61 | O=C(c1cccs1)N1CCN(S(=O)(=O)c2ccc(Cl)cc2)CC1 | -0.92%
62 | COc1cccc(CN2CCC(C(=O)NC(C)(C)C)CC2)c1 | 18.9%
63 | O=C(NNC(=O)c1ccccn1)NC12CC3CC(CC(C3)C1)C2 | 5.98%
64 | COc1ccccc1OCCOCCOc1ccccc1OC | -12.3%
65 | O=C(Cc1csc(Nc2ccc(Cl)cn2)n1)NCc1ccccc1Cl | 13.2%
66 | CCCS(=O)(=O)N1CCc2ccc(NC(=O)/C=C/c3ccco3)cc2C1 | 14.1%
67 | O=C(N/N=C/c1cc(Br)ccc1O)c1ccc(=O)[nH]n1 | 80.2% (active)
68 | COc1ccc(-c2cc(C(=O)OCC(=O)/C(C#N)=C(\C)N)c3ccccc3n2)cc1 | 7.78%
69 | Cc1ccc(S(=O)(=O)N2CCN(Cc3ccc(F)cc3)CC2)cc1 | 49.5%
70 | O=C(COc1ccccc1)NCc1cccnc1 | -5.7%
71 | Cc1c(C(=O)C(=O)N2CCCC2)c2ccccc2n1C | -1.62%
72 | COc1ccc(CN2CCN(Cc3ccccc3C)CC2)c(OC)c1OC | 56.1% (active)

Row | SMILES | inhibition
73 | N#CC1=C(N)Oc2n[nH]c(-c3ccccc3)c2C1c1cc(Cl)cc(Cl)c1OC(=O)N1CCOCC1 (stereo not given) | 1.7%
74 | O=S(=O)(NCc1cccnc1)c1ccc(-n2cnnn2)cc1 | -8.13%
75 | COc1ccccc1/C=C/CN1CCN(C)CC1 | 44.2%
76 | CC(=O)NC(c1ccccc1)c1ccc2cccnc2c1O (stereo not given) | 54.5% (active)
77 | Cc1nc2sc(C(c3ccccc3Cl)N3CCC4(CC3)OCCO4)c(O)n2n1 (stereo not given) | 60% (active)
78 | CN1CCN(CCCCOc2ccc(C#N)cc2)CC1 | 1.14%
79 | OCCNCCCOc1ccc(I)cc1 | -4.92%
80 | c1ccc(COc2ccccc2CNCc2cccnc2)cc1 | -4.27%
81 | O=C(CSc1cccc[n+]1[O-])Nc1nc2ccccc2s1 | 14.6%
82 | Cc1cc(-c2ccc(S(=O)(=O)NC3CCC(C)CC3)cc2)on1 (stereo not given) | 4.94%
83 | CCc1ccc(NC(=O)CS(=O)CC(=O)N2CCN(c3ccccc3F)CC2)cc1 (stereo not given) | -10.3%
84 | NC(=O)CC[C@H](NC(=O)c1ccc(F)cc1)C(=O)OCC(=O)c1ccccc1 | 1.49%
85 | COc1ccc(O)c(/C=N/NC(=O)c2ccc(NC(C)=O)cc2)c1 | 17.1%
86 | Oc1c(CN2CCN(c3cccc(Cl)c3)CC2)cc(Br)c2cccnc12 | -1.04%
87 | O=C(O)CCC(C(=O)O)N1C(=O)/C(=C\c2ccco2)SC1=S (stereo not given) | 62.6% (active)
88 | COc1cccc2c1OC1(CCN(C(=O)Cc3cccs3)CC1)OC2 | 0.59%
89 | CC(=O)c1ccc(OCC(=O)N2CCOCC2)cc1 | -0.62%
90 | CCCCC(=O)NCc1ccc(F)cc1 | 56.8% (active)
91 | COc1cc(-c2cc(C(N)=O)on2)ccc1O | 3.55%
92 | Cc1c(C(=O)Nc2cccc(C(F)(F)F)c2)sc2ncn(C)c(=O)c12 | -1.25%
93 | Cc1cccc(NC(=O)c2sc3nc4c(cc3c2N)CCC4)c1C | 21.2%
94 | O=C(Nc1cccc(Br)c1)N1CCC(CN2CCCC2)CC1 | 5.45%
95 | CNC(=O)COC(=O)/C=C/c1ccc(C)o1 | 18.9%

Source: PubChem BioAssay AID1259374 (The Scripps Research Institute Molecular Screening Center, 2018)
